Screening results from PubChem BioAssay.
M1 antag – antagonists of human M1 muscarinic receptor; CHO-K1 hM1, Fluo-8 calcium fluorescence, ACh EC80 antagonist; inhibition, % at 3 µM; 360,000 compounds, 1.3% hits;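 active = percent inhibition above its own plate's cutoff, namely the mean of that plate's compound wells plus 3 SD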;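 also: peak over basal fluorescence ratio during 140 s after agonist addition; 0% = ACh EC80 plus DMSO and 100% = DMSO alone without agonist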
Target sequence (P11229 whole entry, looked up): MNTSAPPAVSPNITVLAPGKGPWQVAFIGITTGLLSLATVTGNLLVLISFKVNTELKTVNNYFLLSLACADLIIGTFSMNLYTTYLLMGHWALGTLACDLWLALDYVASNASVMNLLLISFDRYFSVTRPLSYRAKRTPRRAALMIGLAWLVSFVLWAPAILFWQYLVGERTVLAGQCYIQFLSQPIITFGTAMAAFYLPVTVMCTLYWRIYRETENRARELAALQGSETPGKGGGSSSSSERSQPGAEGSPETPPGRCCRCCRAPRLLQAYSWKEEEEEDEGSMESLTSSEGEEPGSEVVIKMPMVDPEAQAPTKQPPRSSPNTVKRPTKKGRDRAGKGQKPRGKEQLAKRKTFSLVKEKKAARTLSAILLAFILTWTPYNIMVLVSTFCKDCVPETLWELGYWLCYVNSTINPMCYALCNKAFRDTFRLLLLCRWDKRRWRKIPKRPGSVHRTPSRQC
CHO-K1 Ca ag – M1 agonist counterscreen hit in parental CHO-K1 cells. Fluo-8 calcium fluorescence; scaled to maximal ATP response, vehicle zero. 360,000 compounds, 0.48% hits. activation, % at 3 µM; in the data active = activation above about 15%;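 also: untransfected CHO-K1 host cells lacking M1 receptor as counterscreen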
CHRM1 PAM – human CHRM1 positive allosteric modulation. 360,000 compounds, 0.088% hits. CHO-K1 hM1, Fluo-8 calcium fluorescence, ACh EC20; 0% = ACh EC20, 100% = maximal ACh. P11229. activation, % at 3 µM; in the data active = activation above about 19%, passing the limit was not always enough
CHO-K1 Ca antag – nonselective inhibitor or artifact in parental CHO-K1 cells. inhibition, % at 3 µM. 360,000 compounds, 0.6% hits. ATP-induced calcium, Fluo-8 fluorescence;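 active = inhibition above a per-plate cutoff, the plate's mean sample inhibition plus 3 SD, cut at about 24% in these data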;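 also: 0% = DMSO plus EC80 ATP and 100% = DMSO alone without ATP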
M1 PAM parental – counter-screen for M1 PAMs: effect in parental CHO-K1 cells; ATP EC20, Fluo-8 calcium fluorescence; 0% at ATP EC20, 100% at ATP max; activation, % at 3 µM; 360,000 compounds, 0.02% hits;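 active = activation above the run cutoff, the mean activation of all test compounds plus 3 SD, cut at about 40% in these data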;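 also: peak over basal fluorescence ratio in a 140 s read after ATP addition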
CHRM1 agonist – human M1 muscarinic receptor agonism; CHO-K1 hM1, Fluo-8 calcium fluorescence, agonist mode; 0% DMSO, 100% acetylcholine EC100; P11229; 360,000 compounds, 0.33% hits; activation, % at 3 µM;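 active = activation above the run's mean compound activation plus 3 SD, cut at about 16% in these data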;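 also: peak over basal fluorescence ratio within a 140 s kinetic read after compound addition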
An asterisk follows results filed as active; · = no result shown. In the library only some 2.3% were active in any assay of this set; here they are far more common.

SMILES	M1 antag	CHO-K1 Ca ag	CHRM1 PAM	CHO-K1 Ca antag	M1 PAM parental	CHRM1 agonist
CN(Cc1ccccc1)CC(O)CN(C)Cc1ccccc1	5.2	0.5	-5.3	-3.8	4.0	18.4*
O=[N+]([O-])c1ccccc1N(S(=O)(=O)c1ccccc1)S(=O)(=O)c1ccccc1	3.0	0.1	-5.0	-10.5	11.1	-1.4
COc1cccc(NC(=O)Nc2cc(C)ccc2OC)c1	-4.2	0.4	5.0	-9.3	13.8	-8.2
O=C1CC(c2ccc(F)cc2)Cc2nc(N3CCN(c4ccccc4)CC3)ncc21 (stereo unspecified)	3.8	1.0	-3.5	40.2*	-2.1	-2.8
COC(=O)C1=COC(OC2OC(CO)C(O)C(O)C2O)C2C(C)CC(=O)C12 (stereo unspecified)	-13.5	2.0	6.5	0.5	8.0	-1.9
CCN(CC#CCC1(O)c2ccccc2-c2ccccc21)C(C)C	71.0*	-0.2	-22.3	1.1	2.4	-6.3
OCC1(CCCc2ccccc2)CCN(Cc2cnc(N3CCOCC3)s2)CC1	5.8	2.9	-4.8	-11.5	-3.9	18.6*
COCCNC(=O)c1ccc2c(=O)n(CCCN3CCCC3=O)c(=S)[nH]c2c1	-8.7	1.2	10.0	-13.4	14.2	-1.9
O=C(c1c(F)c(F)c(F)c(F)c1F)N1CCc2ccccc21	-7.5	-0.5	6.2	17.7	4.7	-2.9
Cc1c(C(c2cccc([N+](=O)[O-])c2O)c2c(C)n(C)n(-c3ccccc3)c2=O)c(=O)n(-c2ccccc2)n1C	-8.3	0.7	6.5	-11.4	24.9	-6.3
COCc1ccc(C(=O)N(C)C2CCCN(Cc3ccccc3F)C2)o1 (stereo unspecified)	89.6*	1.3	-22.1	-8.9	14.7	-5.2
Clc1cccc(CN2CCC3CC2c2cc(N4CCCCC4)ccc23)c1 (stereo unspecified)	-7.9	0.8	3.4	-16.4	12.2	-4.9
COc1ccc2cc(C(=O)C3CCCN(Cc4cccc(C)n4)C3)ccc2c1 (stereo unspecified)	59.6*	5.0	-26.7	-17.2	12.0	-7.2
O=C(O)CN1C(=O)c2cccc(Oc3ccc(Cl)cc3)c2C1=O	7.3	-0.6	-2.4	29.5*	-5.4	1.4
COc1ccc(NC(=O)Nc2cc(C(C)(C)C)on2)cc1OC	4.5	2.5	-1.1	-7.1	5.2	-1.4
O=C(/C(=C/O)N=Nc1ccccc1)c1ccncc1	3.7	23.2*	-3.2	-6.6	-2.4	-2.0
CN1CCN(c2ccc(S(=O)(=O)N3CCOCC3)cc2)CC1	-6.5	0.2	6.2	-1.6	1.2	-5.4
COc1ccc(C(=O)Cn2c(N3CCCCC3)nc3c2c(=O)n(C)c(=O)n3C)cc1OC	4.8	18.4*	6.5	1.8	15.4	-3.9
COc1ccc(C[C@@H]2CN3C(=NC[C@@H]3C)N2CCNC(=O)c2ccc(C)c(Br)c2)cc1	40.5*	0.2	-37.3	-6.3	0.5	-12.9
Cc1nc2ccc(NS(=O)(=O)c3ccc(F)cc3F)cc2s1	8.1	10.2	-7.4	-5.2	3.3	0.9
O=C(CCc1ccccn1)N1CCCC(Nc2ccc(F)cc2)C1 (stereo unspecified)	-4.8	0.8	4.2	1.0	17.8	-0.5
Cc1c(OCC(=O)N(C)C)ccc2c3c(c(=O)oc12)CCCCC3	12.5	0.7	-12.8	25.2*	-12.8	-9.2
CCOC(=O)Cc1csc(NC(=O)c2cc(-c3ccncc3)nc3ccccc23)n1	36.2*	6.4	-15.4	-7.1	-0.4	-1.9
CCOC(=O)c1sc(-c2ccc(F)cc2)cc1N	0.6	-0.7	1.9	-8.5	1.6	-6.7
COCc1ccc(C(=O)N(C)CC2CCCN(CCc3ccc(Cl)cc3)C2)o1 (stereo unspecified)	23.4	1.8	-14.8	-15.7	27.0	-6.8
SMILES	M1 antag	CHO-K1 Ca ag	CHRM1 PAM	CHO-K1 Ca antag	M1 PAM parental	CHRM1 agonist
CC(C)=CCN1CCN(Cc2nc(-c3ccccc3)cs2)CC1CCO (stereo unspecified)	34.4*	1.2	-21.7	2.4	-2.6	-7.4
COc1ccc(C(=O)NCCNc2ncc(C(F)(F)F)cc2Cl)cc1[N+](=O)[O-]	5.5	3.6	-6.4	-4.7	-0.6	-6.0
Cc1ccc(C2C(C#N)=C(N)SC(N)=C2C#N)c(C)c1	11.6	11.7	-2.6	15.9	-3.8	19.6*
NC(=O)c1cnn2c(-c3ccc(Cl)cc3Cl)ccnc12	-7.8	2.9	6.3	-11.1	22.9	-4.8
CN(C)CCN(Cc1ccccc1)c1ccnc(N(C)C)c1C#N	0.7	-0.1	-0.5	-9.8	6.2	-5.3
O=C(Nc1ccc(S(=O)(=O)NC2=NCCCCC2)cc1)c1ccc2ccccc2n1	-8.7	0.8	17.3	-17.4	17.1	1.1
COc1ccc(S(=O)(=O)n2c(N)nc3ccccc32)cc1	99.8*	0.8	-33.6	0.0	-8.9	-10.2
CCn1c(=Nc2ccc(N3CCOCC3)cc2)ccc2ccccc21	9.9	-0.3	-13.1	13.7	-5.2	-9.6
Cc1ccc(CC(=O)N2CCN(c3cccc(C(F)(F)F)c3)CC2)cc1	32.0*	7.3	-9.7	15.3	4.1	2.2
O=C(c1ccc(OC2CCN(CCc3ccccc3)CC2)cc1)N1CCCCC1CCCO (stereo unspecified)	29.8*	0.9	-7.6	-8.5	19.7	-6.5
O=C(NCCCN1CCOCC1)c1ccc2c(c1)N(Cc1cccc(Cl)c1)C(=O)c1ccccc1S2=O (stereo unspecified)	10.1	1.4	-6.6	-2.9	21.6	-4.3
CN(C)C(CNS(=O)(=O)c1ccc2ccccc2c1)c1ccccc1 (stereo unspecified)	-2.6	3.5	2.4	-14.0	10.3	-6.4
CN1C[C@@H]2[C@@H]3C(=O)N(C)C(=O)[C@@H]3[C@](C)(C1=O)N2C(=O)c1ccc(C(F)(F)F)cc1	-0.8	1.6	-1.3	-1.3	1.4	-3.9
CCOC(=O)c1ccn(CSc2c(F)c(F)cc(F)c2F)n1	33.5*	-0.4	-14.3	21.0	-11.8	-2.4
